# Measurements from the supplement of paper PMC8728848.
# This excerpt belongs to a sample that is enriched for the strongest signals.
# Columns and labels:
# Assay in all cases: glycan array binding signal (z-score within array); higher = stronger binding
# Conditions in all cases: glycan notation: IUPAC condensed, linker removed
# [1] = molecular target: GlcNAc(b1-3)Gal(b1-4)GlcNAc(b1-3)Gal(b1-4)GlcNAc(b1-3)Gal(b1-4)GlcNAc(b1-2)[GlcNAc(b1-3)Gal(b1-4)GlcNAc(b1-3)Gal(b1-4)GlcNAc(b1-3)Gal(b1-4)GlcNAc(b1-6)]Man(a1-6)[GlcNAc(b1-3)Gal(b1-4)GlcNAc(b1-3)Gal(b1-4)GlcNAc(b1-3)Gal(b1-4)GlcNAc(b1-2)Man(a1-3)]Man(b1-4)GlcNAc(b1-4)[Fuc(a1-6)]GlcNAc
# Outline: (§1)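 Glycan array data were curated from 3228 arrays in the Consortium for Functional Glycomics database and kept only where the protein sequence was available. Glycan names were converted to IUPAC-condensed notation, and columns mapping to the same glycan were averaged. The binding signal is a within-array Z-score, averaged across arrays of the same protein sequence at different concentrations or buffers and across linkers. Negative Z-scores can be read as non-binding.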
# [2] = molecular target: GlcNAc(b1-3)Gal(b1-4)GlcNAc(b1-3)Gal(b1-4)GlcNAc(b1-3)Gal(b1-4)GlcNAc(b1-3)Gal(b1-4)GlcNAc(b1-2)Man(a1-3)[GlcNAc(b1-3)Gal(b1-4)GlcNAc(b1-3)Gal(b1-4)GlcNAc(b1-3)Gal(b1-4)GlcNAc(b1-3)Gal(b1-4)GlcNAc(b1-2)Man(a1-6)]Man(b1-4)GlcNAc(b1-4)[Fuc(a1-6)]GlcNAc
# Outline: as §1
# [3] = molecular target: GlcNAc(b1-3)Gal(b1-4)GlcNAc(b1-6)[GlcNAc(b1-3)]Gal(b1-4)GlcNAc
# Outline: as §1
# Kdn(a2-3)Gal(b1-3)GalNAc = molecular target: Kdn(a2-3)Gal(b1-3)GalNAc
# Outline: as §1
# Kdn(a2-3)Gal(b1-4)Glc = molecular target: Kdn(a2-3)Gal(b1-4)Glc
# Outline: as §1
# [4] = molecular target: Man(a1-2)Man(a1-3)[Man(a1-2)Man(a1-6)]Man(a1-6)[Man(a1-2)Man(a1-2)Man(a1-3)]Man(b1-4)GlcNAc(b1-4)GlcNAc
# Outline: as §1
# Man(a1-6)Man = molecular target: Man(a1-6)Man
# Outline: as §1
# [5] = molecular target: Neu5Ac(a2-3)Gal(b1-3)GalNAc(b1-4)[Neu5Ac(a2-8)Neu5Ac(a2-3)]Gal(b1-4)Glc
# Outline: as §1
# Neu5Ac(a2-3)Gal(b1-4)Glc = molecular target: Neu5Ac(a2-3)Gal(b1-4)Glc
# Outline: as §1
# [6] = molecular target: Neu5Ac(a2-3)Gal(b1-4)GlcNAc(b1-2)Man(a1-3)[GlcNAc(b1-4)][Neu5Ac(a2-3)Gal(b1-4)GlcNAc(b1-2)Man(a1-6)]Man(b1-4)GlcNAc(b1-4)GlcNAc
# Outline: as §1
# [7] = molecular target: Neu5Ac(a2-3)Gal(b1-4)GlcNAc(b1-2)[Neu5Ac(a2-3)Gal(b1-4)GlcNAc(b1-6)]Man(a1-6)[Neu5Ac(a2-3)Gal(b1-4)GlcNAc(b1-2)Man(a1-3)][GlcNAc(b1-4)]Man(b1-4)GlcNAc(b1-4)GlcNAc
# Outline: as §1
# [8] = molecular target: Neu5Ac(a2-3)Gal(b1-4)[Fuc(a1-3)]GlcNAc(b1-6)[Gal(b1-3)]GalNAc
# Outline: as §1
# [9] = molecular target: Neu5Ac(a2-6)Gal(b1-4)GlcNAc(b1-2)Man(a1-6)Man(b1-4)GlcNAc(b1-4)GlcNAc
# Outline: as §1
# [10] = molecular target: Neu5Ac(a2-6)Gal(b1-4)GlcNAc(b1-2)Man(a1-6)[GlcNAc(b1-2)Man(a1-3)]Man(b1-4)GlcNAc(b1-4)GlcNAc
# Outline: as §1
# [11] = molecular target: Neu5Ac(a2-6)Gal(b1-4)GlcNAc(b1-3)Gal(b1-4)GlcNAc(b1-3)Gal(b1-4)GlcNAc(b1-2)Man(a1-3)[Neu5Ac(a2-6)Gal(b1-4)GlcNAc(b1-3)Gal(b1-4)GlcNAc(b1-3)Gal(b1-4)GlcNAc(b1-2)Man(a1-6)]GalNAc
# Outline: as §1
# [12] = molecular target: Neu5Ac(a2-6)Gal(b1-4)GlcNAc(b1-3)GalNAc
# Outline: as §1
# [13] = molecular target: Neu5Ac(a2-6)GalNAc(b1-4)GlcNAc6S
# Outline: as §1
# [14] = molecular target: Neu5Ac(a2-8)Neu5Gc(a2-3)Gal(b1-4)GlcNAc
# Outline: as §1
# [15] = molecular target: Neu5Ac9Ac(a2-3)Gal(b1-4)GlcNAc
# Outline: as §1
# [16] = molecular target: Neu5Ac9Ac(a2-6)Gal(b1-4)GlcNAc
# Outline: as §1
# Neu5Gc(a2-6)GalNAc = molecular target: Neu5Gc(a2-6)GalNAc
# Outline: as §1
# [17] = molecular target: Neu5Gc(a2-8)Neu5Gc(a2-3)Gal(b1-4)GlcNAc(b1-3)Gal(b1-4)GlcNAc
# Outline: as §1
binder,measurement,setting,value
PX9937A-bvu-521-23-521 (Bacteroides vulgatus) (protein) LDLAPEDYYGAGNFWKEASQPKAFMLGLHAQLRSYYDMFYTLGELRGGTQRVGTSSLNTSLNYADIRSQNISEDIPGISNWNGLYSPIMQVNHFIQEVENGCTFLDDATRSRYLGQAYGMRALYYFMLYRTFGGVPLITKVDILDGKPSADKFYVERATPEATMEFIKADINKSENYFGNNTSFDAYDWSRYATLMLKAEIYMWAAKVSITGFTATGATDLQTAKTALSGIIGHFELMDNFASIFSCDNKKNTEIIFAMPFIEGEASNDGGRFLYQDAVFLGQAYGRNGKVIEKDTLNLKGTGGVFRDEYTEDFWKTFKEGDSRRDATFMEYYMKNDNGTLSEFGCVMKKRIGTINSNDNRIYISDIPVYRYADALLMMAEIENGLNNPCASYINEVRKRAYGDTFEENKYTEGSYAENELAILQERDKEFVSEGKRWFDVLRMHDASGRSLVFSANANYPGTNPILGTEEAYKMLWPVNIGTLNVNPLLTQTPGYGKK,glycan array binding signal (z-score),[1],-0.128
same,glycan array binding signal (z-score),[2],-0.708
same,glycan array binding signal (z-score),[3],-0.214
same,glycan array binding signal (z-score),Kdn(a2-3)Gal(b1-3)GalNAc,2.84
same,glycan array binding signal (z-score),Kdn(a2-3)Gal(b1-4)Glc,-0.287
same,glycan array binding signal (z-score),[4],-0.427
same,glycan array binding signal (z-score),Man(a1-6)Man,4.8
same,glycan array binding signal (z-score),[5],0.038
same,glycan array binding signal (z-score),Neu5Ac(a2-3)Gal(b1-4)Glc,0.96
same,glycan array binding signal (z-score),[6],-0.062
same,glycan array binding signal (z-score),[7],-0.581
same,glycan array binding signal (z-score),[8],-0.51
same,glycan array binding signal (z-score),[9],-0.252
same,glycan array binding signal (z-score),[10],-0.416
same,glycan array binding signal (z-score),[11],0.232
same,glycan array binding signal (z-score),[12],-0.431
same,glycan array binding signal (z-score),[13],0.342
same,glycan array binding signal (z-score),[14],10.6
same,glycan array binding signal (z-score),[15],0.442
same,glycan array binding signal (z-score),[16],0.304
same,glycan array binding signal (z-score),Neu5Gc(a2-6)GalNAc,-0.419
same,glycan array binding signal (z-score),[17],-0.58
